This is a sample that favours compounds with a hit; in the whole collection about 5.4% have one here.
RORg inh: ROR gamma (mouse) transcription inhibition. Potency, µM (titrated, usually from 53.6 µM), hits mostly inhibitors. Drosophila S2 Gal4-RORgamma UAS-luciferase reporter, 20 h. P51450. 5.4% of 310,000 active. AID 2551; further: nearly all actives have a fitted effect of over 60% in size
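A Gal4/UAS one-hybrid system in insect cells: metallothionein-promoter Gal4–ROR gamma fusion plus Photinus luciferase reporter. Copper sulfate 700 uM final, 20 hr ambient incubation, luminescent detection after 10 min with reagent.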
VP16 counter: counter-screen for ROR gamma inhibitors: Gal4-VP16 reporter | Drosophila S2 Gal4-VP16 UAS-luciferase, luminescence, 20 h | Potency, µM (doses to about 53.6 µM), actives largely listed as inhibitors | 3.5% of 310,000 active | AID 2546;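 further: Gal4-VP16 expression switched on by copper sulfate through the metallothionein promoter; nearly all actives have a fitted effect of over 50% in size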
Six1-Eya2 blk: Six1/Eya2 interaction inhibition | AlphaScreen GST-Six1/His-Eya2 binding, biochemical; hits give low values | Q15475+O00167 | 0.56% of 360,000 active | activity change, % (concentration not given with the values) | AID 651725; in the data active means activity change below about -65%; inconclusive means mostly about -30% to -63%
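Homogeneous AlphaScreen proximity assay pairing GST-Six1 with His-tagged Eya2 (added as 5X mix: 250 nM and 500 nM) in 50 mM Tris pH 8.0, 300 mM NaCl, 1 mM TCEP. Glutathione donor and nickel acceptor beads; 1 h, 37 °C, dark.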
CtBP-E1A blk: CtBP/E1A binding inhibition. activity change, % (test concentration not listed). AID 651724. AlphaScreen GST-E1A/His-CtBP binding, 1536-well; hits give low values. 0.49% of 340,000 active; in the data active means activity change below about -65%; inconclusive means mostly about -30% to -63%
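Protein mix (5X: 125 nM each GST-E1A, His-CtBP) was incubated with pinned compound 2 h at 37 deg C in dark, in 50 mM Tris pH 8.0 buffer with 300 mM NaCl. Glutathione donor and nickel acceptor beads followed; AlphaScreen signal read after 1 h.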
p53 reactivator: mutant p53 re-activation in reporter cells; 0.063% of 320,000 active; H1299 p53-A138V BP100-luciferase reporter, luminescence, 24 h; Potency, µM (titrated, usually from 92.2 µM), most hits filed as activators; further: nearly all actives have a fitted effect of over 45% in size
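H1299 (p53-null), stable ts p53-A138V + BP100-Luc; 1000 cells/well, Opti-MEM/10% FBS; cpd 4 pt, 1:5; 24 h, 37 deg C, 5% CO2; detection reagent 10 min RT; luminescence.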
Large screens that a line does not name were inactive. Unless noted, the call rests on the fitted dose curve; in most records, active means well fitted curve in the direction sought with a large enough effect; inconclusive means small, poorly fitted or top-dose-only effect, or another doubt; inactive means no such curve, though single readings can be large; an effect the other way counts as inactive or inconclusive.

COc1cc(O)c(C(CC(=O)N2CCCC(C)C2)c2ccc(N(C)C)cc2)c(OC)c1 (stereo unspecified)	RORg inh 2µM, Six1-Eya2 blk inconclusive, CtBP-E1A blk inconclusive
N#CC(C(=O)C1CCCCC1)c1nc2ccccc2[nH]1 (stereo unspecified)	RORg inh 3.5µM, VP16 counter 7.9µM
Cc1cccc(C(=O)Nc2nnc(-c3cccnc3)o2)c1	RORg inh 0.71µM, VP16 counter 1.3µM
Cc1ccc(C(=O)NC(=S)Nc2cccc3c(C)cc(C)nc23)cc1	RORg inh 1µM, VP16 counter 4.5µM, p53 reactivator inconclusive
COc1ccc(-c2c(C)oc3cc(O)cc(O)c3c2=O)cc1OC	RORg inh inconclusive
CCOC(=O)c1c(NC(=O)C2=C(C)NC(=S)NC2c2ccc(C)cc2)sc(C)c1C (stereo unspecified)	RORg inh 2.8µM, VP16 counter 3.5µM
S=c1[nH]nc(-c2cc3c(s2)-c2ccccc2CC3)o1	RORg inh 5µM, VP16 counter 10µM
COc1ccccc1CN1C[C@@H]2C[C@@H](c3cccc(C)c3)N3CCC[C@@]23C1=O	none
COc1ccc(NC(=S)NCc2ccc(F)cc2)cc1	RORg inh 7.9µM, VP16 counter inconclusive (no result: CtBP-E1A blk)
Cn1cccc1/C=N/NC(=O)Cn1cnc2ccccc21	RORg inh 8.9µM, VP16 counter inconclusive
O=C(NC(=S)NCc1ccc(F)cc1)c1ccccc1	RORg inh 5µM, VP16 counter inconclusive
Cc1cc(C(=O)N/N=C/c2ccc([N+](=O)[O-])cc2)c2ccccc2n1	RORg inh inconclusive
CC(C(=O)Nc1cccc(S(=O)(=O)N2CCOCC2)c1)N1CCN(C)CC1 (stereo unspecified)	none
CCc1sc(C(=O)Nc2nccs2)cc1C	RORg inh 7.94µM, VP16 counter inconclusive, p53 reactivator inconclusive
Cc1cc(=O)cc2oc3cc(N)c(-c4c(C)cc(O)cc4O)c(C)c3nc1-2	none (no result: Six1-Eya2 blk, CtBP-E1A blk, p53 reactivator)
CCC(=O)c1ccc(OCc2ccccc2)c(OC)c1	RORg inh inconclusive, p53 reactivator inconclusive
CC1CCC/C=C/C(=O)c2c(O)cc(O)cc2CC(=O)O1 (stereo unspecified)	RORg inh inconclusive, VP16 counter 22µM
S=C1NC(c2ccccc2)=CC(c2ccccc2)N1 (stereo unspecified)	RORg inh 3.5µM, VP16 counter 11µM
CCCCOc1ccc(NC(=S)Nc2cc(C)nc(SCCCC)n2)cc1	RORg inh 1.4µM, VP16 counter 1µM
CCc1cc(OCCCSc2nc(C)cc(=O)[nH]2)ccc1Cl	RORg inh inconclusive, VP16 counter 8.9µM
C=CCN1C(=O)c2ccccc2C1(O)Cc1ccccc1 (stereo unspecified)	none
CCN(CC)CCn1c(NC(=O)c2ccc(C(F)(F)F)cc2)nc2ccccc21	RORg inh 0.22µM, VP16 counter 0.35µM
COc1ccccc1C#Cc1cnc2c(c1)C(=O)N([C@H](C)CO)C[C@@H](C)[C@@H](CN(C)C(=O)c1ccc3c(c1)OCO3)O2	none (no result: RORg inh, VP16 counter, p53 reactivator)
CCCCn1nnnc1C(c1ccccc1)N1CCN(C/C=C/c2ccccc2)CC1 (stereo unspecified)	none (no result: RORg inh, VP16 counter, p53 reactivator)
COc1ccccc1/C=N/Nc1nncc2ccccc12	RORg inh 2µM, VP16 counter 3.98µM, p53 reactivator inconclusive
CCn1c(=O)[nH]c2cc(C(=O)Nc3cc(C)cc(C)c3)ccc2c1=O	none
O=S(=O)(Nc1ccc(-n2cccc2)cc1)c1ccc(Cl)cc1Cl	RORg inh 20µM, VP16 counter 14.1µM
CCCNC(=O)C1(CC2CC(c3ccccc3)=NO2)CCN(C(=O)CCCCCBr)CC1 (stereo unspecified)	none (no result: RORg inh, VP16 counter, p53 reactivator)
COC(=O)c1ccc(C[n+]2ccccc2)cc1	RORg inh 0.1µM (no result: p53 reactivator)
Cc1cc(O)c(C=O)c2c1C(=O)Oc1c(CO)c(O)c3c(c1O2)C(O)OC3=O (stereo unspecified)	Six1-Eya2 blk -80
CC(C)=C1C2CCC1C1C(=O)N(c3nc(-c4ccc(F)cc4)c(C)s3)C(=O)C21 (stereo unspecified)	VP16 counter 20µM
CC(C)(C)OC(=O)N1CCN(C(=O)c2[nH]cnc2C(=O)Nc2ccccc2F)CC1	none (no result: RORg inh, VP16 counter, p53 reactivator)
O=C(Nc1ccc(NC(=O)c2ccco2)nc1)c1ccco1	RORg inh 7.9µM
Cc1nnc(NC(=O)CSc2cn(Cc3ccccc3)c3ccccc23)s1	RORg inh 11µM
COc1cccc(N2CCN(c3ncnc4c3[nH]c3ccc(F)cc34)CC2C)c1 (stereo unspecified)	RORg inh inconclusive, VP16 counter 7.1µM, Six1-Eya2 blk inconclusive
CC1(C(=O)Nc2ccc3[nH]ncc3c2)CCN1C(=O)Cc1ccc(-c2ccccc2)cc1 (stereo unspecified)	none (no result: RORg inh, VP16 counter, p53 reactivator)
Cc1cccc(NC(=S)NC(=O)C(c2ccccc2)c2ccccc2)n1	none (no result: RORg inh, VP16 counter, p53 reactivator)
CNc1nc2ccccc2n1/N=C/c1cccc(OC)c1OC	RORg inh 12.6µM
Clc1ccccc1-c1nnc(-c2cccnc2)o1	none (no result: CtBP-E1A blk)
COc1ccc(-c2nnc(SCC(=O)Nc3cc(F)ccc3C)o2)cc1	p53 reactivator inconclusive
O=c1c(O)c(-c2cccs2)oc2ccccc12	RORg inh 22.4µM
c1coc(CNc2nc3ccccc3s2)c1	p53 reactivator inconclusive
O=C1OCCC1Sc1nc2ccccc2c(=O)n1Cc1ccccc1 (stereo unspecified)	none
Cc1ccc(NC(=S)N2CCCCC2CO)cc1C (stereo unspecified)	RORg inh 7.9µM, VP16 counter inconclusive
c1ccc2c(-c3[nH]ncc3CNCCCn3ncc4ccccc43)cccc2c1	RORg inh inconclusive, VP16 counter inconclusive
Oc1c(C=Nc2cccc3cccnc23)sc2ccccc12	RORg inh 1.8µM, VP16 counter 1.4µM, p53 reactivator inconclusive (no result: Six1-Eya2 blk, CtBP-E1A blk)
COC(=O)Cc1ccc2sc(-c3ccccc3)nc2c1	RORg inh inconclusive, VP16 counter 16µM, p53 reactivator inconclusive
CNC(=O)c1[nH]cnc1C(=O)Nc1cccc(Cl)c1	none (no result: RORg inh, VP16 counter)
